# Experimental data reported in PubChem BioAssay (EPA / NIEHS).
# Activity calls are given as the source filed them. How the source made its calls: active means hit-call score of the fitted dose curve at least 0.9, where 1 is the maximum; inactive means score below 0.9.
# Target: Signal transducer and activator of transcription 3 (Homo sapiens) (UniProt P40763)
# Test: ATG_STAT3_CIS: Attagene CIS-FACTORIAL HepG2 Assay for human Signal Transducer and Activator of Transcription 3 (STAT3) (AID 2282963)
# Conditions: HepG2, Attagene cis-factorial STAT3 reporter transcription; actives raise or lower the signal
# Method in brief: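 Readout: fluorescent reporter mRNA fragments resolved by capillary electrophoresis. Setup: HepG2 transfected with MRTUs reporting endogenous transcription-factor activity, dosed 24 h. Gain or loss of signal fitted bidirectionally against DMSO control.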
# Chain of Signal transducer and activator of transcription 3 (Homo sapiens) (P40763 whole entry, looked up): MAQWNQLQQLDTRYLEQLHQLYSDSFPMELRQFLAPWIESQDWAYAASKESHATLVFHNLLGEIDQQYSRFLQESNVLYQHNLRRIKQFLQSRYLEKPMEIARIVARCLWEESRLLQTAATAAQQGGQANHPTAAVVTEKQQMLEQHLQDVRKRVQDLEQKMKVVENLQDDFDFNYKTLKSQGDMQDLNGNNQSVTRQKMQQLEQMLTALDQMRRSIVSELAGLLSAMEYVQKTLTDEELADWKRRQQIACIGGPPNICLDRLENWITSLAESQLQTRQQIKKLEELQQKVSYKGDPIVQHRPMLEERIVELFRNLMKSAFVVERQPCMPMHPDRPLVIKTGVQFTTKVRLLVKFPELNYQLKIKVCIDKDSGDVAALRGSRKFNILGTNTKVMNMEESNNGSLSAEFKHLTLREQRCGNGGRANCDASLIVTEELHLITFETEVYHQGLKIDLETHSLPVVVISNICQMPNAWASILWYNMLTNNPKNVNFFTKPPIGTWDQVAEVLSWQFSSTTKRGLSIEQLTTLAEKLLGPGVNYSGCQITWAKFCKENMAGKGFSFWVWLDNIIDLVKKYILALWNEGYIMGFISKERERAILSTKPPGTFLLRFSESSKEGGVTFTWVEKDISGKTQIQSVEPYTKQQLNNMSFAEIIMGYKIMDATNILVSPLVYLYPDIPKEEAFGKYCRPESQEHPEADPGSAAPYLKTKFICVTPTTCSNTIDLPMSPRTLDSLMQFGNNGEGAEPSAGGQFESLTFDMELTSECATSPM
row,SMILES,outcome
1,CCOS(=O)(=O)OCC,inactive
2,Nc1cc2c3c(c1)C(c1ccccc1)=N[C@@H](NC(=O)c1cccnc1)C(=O)N3CC2,inactive
3,C/C(=N\NC(=O)Nc1cc(F)cc(F)c1)c1ncccc1C(=O)O,inactive
4,OCC(F)(F)OC(F)(F)C(F)(F)OC(F)(F)C(F)(F)OC(F)(F)CO,inactive
5,O=S1(=O)OCC2C(CO1)C1(Cl)C(Cl)=C(Cl)C2(Cl)C1(Cl)Cl (stereo not drawn),inactive
6,Oc1ccccc1Br,inactive
7,CCOP(=S)(OCC)SCn1nnc2ccccc2c1=O,inactive
8,O=C(O)C=CC(F)(C(F)(F)F)C(F)(F)F,inactive
9,O=C(O)C(F)(OC(F)(F)C(F)(F)C(F)(F)F)C(F)(F)F (stereo not drawn),inactive
10,CC1=C(C(=O)Nc2ccccc2)S(=O)(=O)CCO1,inactive
11,O=P1(N(CCCl)CCCl)NCCCO1 (stereo not drawn),inactive
12,Nc1ccc(Cl)cc1,inactive
13,CNC(=O)Oc1ccc(N(C)C)c(C)c1,inactive
14,Nc1ccc(Sc2ccc(N)cc2)cc1,inactive
15,CCCCN(CCCC)N=O,inactive
16,CC(O)C(F)(F)C(F)(F)F (stereo not drawn),inactive
17,CCN(CC)c1ccccc1,inactive
18,O=C(O)C(F)(F)C(F)(F)C(=O)O,inactive
19,CCCCc1ccccc1,inactive
20,N#Cc1c(-c2ccc(Cl)cc2)[nH]c(C(F)(F)F)c1Br,inactive
21,c1nc[nH]n1,inactive
22,CCC(C)(C)c1ccc(O)cc1,inactive
23,O=C(O)C(Cl)Cl,inactive
